HCMV inh: qHTS Assay for inhibitors of the human cytomegalovirus (HCMV); HFF cells, HCMV-luciferase reporter, 72 h; hits give low values; activity change, negative = inhibition, % at 57.5 µM; 4.5% of 410,000 active; AID 1259415, 2018; in the data active means activity change below about -60%; inconclusive means no clear call, values can overlap the other calls; inactive means above about -39%; further: on the % scale 0 is the no-effect control and ±100 the full control effect
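Inhibition of viral replication was scored as loss of reporter luminescence in HFFs infected with HCMV-luciferase (MOI 1 PFU/cell) for 72 h; compounds tested at 2 doses, normalized to buffer and Salinomycin controls.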
HCV inhibitor: qHTS Assay for Inhibitors of Hepatitis C Virus (HCV); Potency, µM (doses to about 41.8 µM), without a hit: at the top dose activity change, negative = inhibition, actives largely listed as inhibitors; 3.4% of 340,000 active; Huh7.5.1 HCVcc-Cre infection, luciferase reporter, 44 h; active means well fitted inhibition curve with a large enough effect; inconclusive means small, poorly fitted or top-dose-only effect, or another doubt; inactive means no such curve, though single readings can be large or run the other way; further: potency means the concentration at half of the fitted maximal effect; on the % scale 0 is the no-effect control and ±100 the full control effect
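Infectious HCVcc-Cre (~0.5 moi) was added to cells just after compound, with cells seeded 4 h earlier at 1,000 per well. Luciferase activity after 44 h culture reported infection; substrate was incubated 15 min at room temperature before reading.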
FMDV antiviral: High Throughput Screening for Foot and Mouth Disease Virus Antivirals. FMDV antiviral cell-based qHTS. Potency, µM (titrated, usually from 57.9 µM), without a hit: at the top dose activity change, negative = inhibition, actives largely listed as inhibitors. 1.2% of 410,000 active. AID 1159524, 2015; calls by dose curve; tested in HEK293T cells; further: read-out not given here; potency means the concentration at half of the fitted maximal effect; on the % scale 0 is the no-effect control and ±100 the full control effect; nearly all actives have a fitted effect of over 45% in size
MARV entry inh: qHTS for inhibitors of binding or entry into cells for Marburg Virus; Potency, µM (top dose mostly 37.8 µM), for inactives: at the top dose activity change, negative = inhibition, most hits filed as inhibitors; Marburg virus pseudotyped entry inhibition, cell reporter; 1.8% of 300,000 active; calls by dose curve; tested in HEK293 cells; further: potency means the concentration at half of the fitted maximal effect; on the % scale 0 is the no-effect control and ±100 the full control effect
SARS PLP yeast: qHTS of Yeast-based Assay for SARS-CoV PLP | 0.19% of 330,000 active | Potency, µM (top dose mostly 32.9 µM), inactives show top-dose activity, positive = growth rescue, usual class: activators | S. cerevisiae expressing SARS-CoV PLpro, growth rescue; calls by dose curve; further: potency means the concentration at half of the fitted maximal effect; 0% is about no effect; nearly all actives have a fitted effect of over 55% in size
Lassa entry inh: qHTS for Inhibitors of binding or entry into cells for Lassa Virus; Potency, µM (titrated, usually from 37.9 µM), for inactives: at the highest dose activity change, negative = inhibition, usual class: inhibitors; 1.2% of 300,000 active; Lassa virus pseudotype entry inhibition, cell reporter; AID 540256, 2011; calls by dose curve; tested in HEK293 cells; further: potency means the concentration at half of the fitted maximal effect; on the % scale 0 is the no-effect control and ±100 the full control effect; nearly all actives have a fitted effect of over 50% in size
The depositor's hits bear a star; ? = inconclusive; . = no result shown; [ ] = dose if it differs, or a comment. Shown are actives, neighbours in structure and some others; about 8% of the full set was active somewhere.

SMILES | HCMV inh | HCV inhibitor | FMDV antiviral | MARV entry inh | SARS PLP yeast | Lassa entry inh
CCN(CC)S(=O)(=O)c1ccc2c(c1)N(CC(=O)Nc1ccc(Cl)cc1)C(=O)C1CCCN21 (centres undefined) | -4.5 | . | -11.9% | . | . | 1.1%[46.1 µM]
O=c1c2ccccc2cnn1-c1nc2ccccc2[nH]1 | -92.1* | 8.7% | 1.78µM* | 0.291µM* | -28.9% | 0.326µM*
COc1cccc(C(=O)Nc2ccccc2OC(F)(F)F)c1 | -33.5 | -10.3% | -4.9% | -2.6%[46.1 µM] | -1.2% | 9.4%[46.1 µM]
O=C(Nc1cccnc1)c1c(F)cccc1F | -104.2* | -15.0% | 25.0% | 4.1% | 8.4% | -28.4%[14.3 µM]
CCN(CC)C1CCN(C(=O)c2cnn(-c3nccc(-c4ccco4)n3)c2C(C)C)C1 (centres undefined) | . | . | -1.7% | . | . | .
CCc1ccc(C#CC2=CC(=O)CC(C)(C)C2)cc1 | -26.9 | . | 15.5% | . | . | .
CCOC(=O)CSC1=NC(=O)/C(=C\c2ccc(Cl)cc2)S1 | -94.1* | ? | 17.8µM* | 1.4% | -49.1% | -11.5%
Cc1cc2c(cc1C)NC(CC(=O)NCc1ccccc1)C(=O)N2 (centres undefined) | -108.6* | ? | 57.8% | 14.1% | -6.3% | ?
Cc1ccccc1NS(=O)(=O)c1ccc2[nH]cc(C(=O)NC(C)c3ccccc3)c(=O)c2c1 (centres undefined) | -20.2 | . | -0.6% | . | . | -19.1%[46.1 µM]
CC(C)CCNC(=O)c1cccc(S(=O)(=O)N2CCc3ccccc32)c1 | 8.0 | ? | 3.3% | ? | 6.6% | 3.98µM*
O=C(NCC1CCCO1)c1cccc2c1C(=O)c1ccc(N3CCC(Cc4ccccc4)CC3)cc1S2(=O)=O (centres undefined) | . | ? | 12.6µM* | . | 3.6% | .
CCCc1cc(N2CCCC2)n2nc(C)c(-c3ccccc3)c2n1 | ? | ? | -6.7% | -29.0% | ? | -26.7%
COc1ccc(CC2NCC(O)C2OC(C)=O)cc1 (centres undefined) | -108.7* | 0.562µM* | ? | . | . | .
CCCCNc1c2c3c(cccc3n(C)c1=O)C(=O)c1ccccc1-2 | . | ? | 31.6µM* | ? | 1.3% | -27.8%
CC(C)C(NS(C)(=O)=O)c1nnc2n1CCN(Cc1ccc(C#CC(C)(C)O)cc1)CC2 (centres undefined) | . | . | -0.3% | . | . | .
O=C(NC1=NCCS1)c1ccccc1Cl | 76.3 | 4.0% | 20.1% | ? | -1.0% | ?
CN(C)c1ccc2c(c1)OC(N)=C(C#N)C2c1cccc(F)c1 (centres undefined) | . | ? | ? | 2.06µM* | -13.0% | ?
COc1ccc(-c2cc(C(=O)N3CCN(c4ccccn4)CC3)c3ccccc3n2)cc1 | 58.0 | ? | 17.7% | ? | -17.6% | ?
COC(=O)c1ccc(S(=O)(=O)N2CCCN(Cc3cccc(Br)c3F)CC2)n1C | -74.5* | ? | ? | . | -1.9% | .
CC(=O)Nc1ccccc1-c1nc2ccc(C(=O)N3CCN(c4cc(C)ccc4C)CC3)cc2[nH]c1=O | -65.1* | 15.9% | ? | . | 2.7% | .
Cc1ccc(Cn2c(C(=O)O)c(CNCc3ccc(OC(C)C)cc3)c3ccc(C)cc32)cc1 | -104.7* | . | ? | . | . | ?
CN(C)CCCOc1ccc(C(C)(C)c2ccccc2)cc1 | -33.2 | 11.2µM* | -14.9% | 13µM* | 5.7% | ?
CCOc1ccc(NC(=O)Cn2nc(-c3ccccc3Cl)n(CC)c2=S)cc1 | -61.6* | ? | ? | ? | 5.0% | -29.2%
O=C(Cc1csc(NC(=O)Nc2ccc(Cl)cc2)n1)NC1CCCC1 | ? | 7.08µM* | -9.5% | ? | -5.9% | -26.9%
COc1cc2ccccc2cc1C(=O)N1CCN(c2ccccc2O)CC1 | -10.8 | 12.6% | -3.6% | . | -1.0% | .
Cc1ccc(NC(=O)c2ccccc2)cc1C | 44.4 | -28.2% | 30.3% | . | 3.4% | .
Nc1nc2c(F)c(F)c(F)cc2s1 | -1.9 | 12.4% | 18.0% | . | -11.8% | .
CCC(C)Sc1ccc([C@@H]2[C@@H]3C(=O)N(C)C(=O)[C@@H]3[C@]3(C(=O)OC)CCCCN23)cc1OC (some centres undefined) | 69.6 | -5.3% | -19.2% | . | 3.0% | .
CN1CCC(N(C)S(=O)(=O)c2ccc(NC(=O)COc3cccc(Cl)c3)cc2)CC1 | -27.2 | ? | -24.1% | ? | -3.3% | -0.4%

Compound activity deposited in PubChem by National Center for Advancing Translational Sciences (NCATS).
